Assay results reported in paper PMC4552634, “A New Set of Chemical Starting Points with Plasmodium falciparum Transmission-Blocking Potential for Antimalarial Drug Discovery” (PLoS ONE, 2015).
Screen size: about 13,000 compounds; about 3,200 (25%) showed an effect of 50% or more. Some of the results follow.

These molecules were tested on P. falciparum stage V gametocytes. Settings: 48 h, 5 µM; inhibitor.
Design: BacTiter-Glo ATP luminescence viability of purified stage V gametocytes in 384-well plates, per cent inhibition versus DMSO

SMILES	% Inhibition [%]
O=C(Nc1ccc(N2CCCN(Cc3cccc(F)c3)CC2)cc1)c1ccccc1 [TCMDC-135014]	-40.3
O=c1cc(NCCCNCc2ccc(Cl)c(Cl)c2)[nH]c2ccc(Cl)cc12 [TCMDC-139400]	23.89
CO/C(=C\C=C\c1cc2cc(Cl)c(Cl)cc2[nH]1)C(=O)NCCCN1CCN(c2ccncc2)CC1 [TCMDC-139184]	16.21
C=C[C@]1(C)C[C@@H](OC(=O)CSC2CN3CCC2C3)[C@@]2(C)C3C(=O)CC[C@@]3(CC[C@H]2C)[C@@H](C)[C@@H]1O (some centres unmarked) [TCMDC-139185]	16.51
Cc1cc(-c2cccc(CNC3CCN(C)CC3)c2)ccc1S(=O)(=O)NCCN1CCCC1 [TCMDC-132383]	87.02
O=C(C=Cc1ccc(Cl)c(Cl)c1)NCCCCCN1CCCC(CCCNC(=O)/C=C/c2ccccc2)C1 (stereo not drawn) [TCMDC-139577]	89.65
CNC(=O)c1cnc(Nc2ccc(N3CCN(C)CC3)cc2)nc1Nc1cccc(OC(C)C)c1 [TCMDC-141384]	-23.05
COc1ccc(CNCCc2cccs2)cc1-c1ccc(S(=O)(=O)NCCN2CCCC2)s1 [TCMDC-132477]	85.27
COc1ccc2nccc([C@@H](O)CN3CCC(NCc4cc5ccccc5cn4)CC3)c2n1 [TCMDC-140714]	12.93
Cc1nc2ccc3ccc(CNc4ccc(C(=O)CC(CCC(=O)O)C(=O)O)cc4)cc3c2c(=O)[nH]1 (centres unmarked) [TCMDC-137855]	12.05
COC(=O)c1ccc(Nc2nccc(Nc3ccc(Oc4ccccc4)cc3)n2)cc1 [TCMDC-138560]	-28.54
Cc1ccc(NC(=O)c2ccc(CN3CCCN(Cc4cccc(C#N)c4)CC3)cc2)cc1F [TCMDC-136394]	-18.71
Cc1nn(C)c(C)c1CN(Cc1nc(-c2cccc(Oc3ccccc3)c2)oc1C)C1CC1 [TCMDC-124629]	8.903
Cc1ccc2nc(C)n(C3CCN(C(=O)Cc4ccc(F)c(F)c4)CC3)c2c1 [TCMDC-124793]	84.63
O=[N+]([O-])c1cccc(NC(=S)N2CCCN(Cc3ccc(C(F)(F)F)cc3)CC2)c1 [TCMDC-141016]	26.08
COc1cc(F)c2ncc(Cl)c(CCN3CCC(NCc4ccc5c(n4)NC(=O)CS5)CC3)c2c1 [TCMDC-134318]	94.95
COCCN1CCC(CN(C)CC(C)(C)c2nc(-c3ccc(Cl)c(O)c3)c(-c3ccncc3)[nH]2)CC1 [TCMDC-140899]	-71.13
O=C(Nc1ccc(F)cc1)N1CCCN(c2ccnc3cc(Cl)ccc23)CC1 [TCMDC-133584]	-23.79
Cc1cc(N2CCCC2=O)ccc1-c1ccc(C(=O)N2CCC(Oc3cccc(Cl)c3)CC2)cc1 [TCMDC-136525]	-32.31
Cc1cn(CC(=O)Nc2cccc(-c3cccc(-c4nc5ccc(C(F)(F)F)cc5[nH]4)c3)c2)c(=O)[nH]c1=O [TCMDC-137036]	18.51
CCC[C@@H]([C@@H](CC1CCCCC1)C(=O)N[C@H](C(=O)Nc1nccs1)[C@@H](C)OCc1ccccc1)N(O)C=O [TCMDC-138051]	-19.92
CCN(CC)CCN(Cc1ccc(-c2ccc(C(F)(F)F)cc2)cc1)C(=O)Cn1c(SCc2ccc(F)cc2)nc(=O)c2sccc21 [TCMDC-140572]	78.9
CCCc1cc(N2CCC(N(CC)CC)C2)nc(Nc2ccc(OC)cc2)n1 (stereo not drawn) [TCMDC-132388]	-68.85
CCCCN1CCN(CC(O)CNC(=O)Nc2ccc(Cl)cc2)CC1 (centres unmarked) [TCMDC-134646]	4.082
Ic1cc(CNC2CCCCC2)ccc1OCc1cccc(COc2ccc(CNC3CCCCC3)cc2I)c1 [TCMDC-137261]	115.7

SMILES	% Inhibition [%]
Cc1ccc2[nH]c(-c3ccc(C(=O)NC4CCN(Cc5ccccc5)CC4)cc3)nc2c1C [TCMDC-140449]	4.358
CC(CON1C(N)=NC(N)=NC1(C)C)Cc1ccc(Cl)cc1Cl (stereo not drawn) [TCMDC-131712]	20.42
COc1cccc(CNC(=O)c2cccc(-c3cccc(CN4CCC(N5CCCC5)CC4)c3)n2)c1 [TCMDC-134417]	25.8
COc1cccc(CCN(Cc2ccccc2-c2ccc(CNC3CC(C)(C)NC(C)(C)C3)cc2)C(=O)NC2CCCCC2)c1 [TCMDC-141577]	108.7
CCCCN(CCCC)Cc1cc(N(C)c2ccc([N+](=O)[O-])cn2)ccc1O [TCMDC-137484]	-6.258
O=C(Nc1ccc(Cl)c(C(F)(F)F)c1)N[C@H]1CCN(CCCCCNC(=O)C2CC2c2ccc(Cl)c(Cl)c2)C1 (some centres unmarked) [TCMDC-136274]	80.05
COc1ccc(CC(=O)NC2CCN(c3ccnc4cc(Cl)ccc34)C2)cc1 (centres unmarked) [TCMDC-133665]	-28.04
CC1CC1C(=O)NC1CCN(CC2(c3ccccc3)CCCCC2)CC1 (centres unmarked) [TCMDC-124831]	61.7
CCCCCN1CCC(NS(=O)(=O)c2cccc(C(=O)Nc3ccc(C(F)(F)F)cc3)c2)C1 (centres unmarked) [TCMDC-132486]	-23.98
COc1cc2ncnc(Nc3ccc4nc(Cc5ccccc5)[nH]c4c3)c2cc1OC [TCMDC-137180]	-12.69
CC(C)Nc1cc(C(=O)N[C@@H](Cc2ccccc2)[C@H](O)CNCc2cccc(C(F)(F)F)c2)c(F)c(N2CCCCS2(=O)=O)c1 [TCMDC-135538]	3.895
CC=CCON1C(N)=NC(N)=NC1(C)C [TCMDC-131381]	17.92
CC(NC(=O)c1ccc(O)c(-c2ccc(Cl)c(Cl)c2)c1)C(=O)NCCN1CCOCC1 (centres unmarked) [TCMDC-140849]	3.738
CCC(=O)Nc1nnc(Cc2ccc(OC)c(OC)c2)s1 [TCMDC-125741]	-62.68
CCN(CC)CCN(Cc1ccc(-c2ccc(C(F)(F)F)cc2)cc1)C(=O)Cn1cc(CCCCc2cccc(F)c2F)c(=O)c2ccccc21 [TCMDC-141340]	60.46
COc1ccc(C2CC(=O)C3=C(C2)NC(C)=C(C(=O)OC(C)C)C3c2ccccc2F)cc1OC (centres unmarked) [TCMDC-124038]	37.21
COc1ccc2nccc(N3CCC(CCNCc4ccc5c(n4)NC(=O)CS5)CC3)c2n1 [TCMDC-141944]	32.25
CC1(C)CCC(C)(C)c2c1ccc(C1CCN(CCCCNC(=O)c3ccc(-c4ccc(C#N)cc4)cc3)CC1)c2O [TCMDC-135505]	91.89
COc1ccc(NC(=O)[C@H](CC(C)C)Nc2cc(C)nc(NCc3ccccc3C)n2)cc1 [TCMDC-134909]	-97.01
N#CCSc1nnc(-c2ccccc2)c2ccccc12 [TCMDC-123867]	67.4
Cc1onc(-c2ccccc2Cl)c1C(=O)Nc1cc(Cl)c(Cl)cc1Cl [TCMDC-123514]	9.365
Cc1cc(N2CCC(NS(=O)(=O)c3cccc4cccnc34)CC2)nc(Nc2cccc(C#N)c2)n1 [TCMDC-134212]	-0.7992
CC(CN1CCN(C)CC1)C(=O)Nc1cccc(-c2ccc(-c3nc4ccccc4[nH]3)cc2)c1 (centres unmarked) [TCMDC-137147]	83.04
Nc1nc(N)c2c(Cl)c(N(Cc3ccccc3)Cc3ccccc3)ccc2n1 [TCMDC-137993]	-38.99
Oc1ccccc1CNCc1ccc(-c2cnc(N3CCCC(c4ccccc4)C3)nc2)cc1 (centres unmarked) [TCMDC-133768]	-9.076

SMILES	% Inhibition [%]
O=c1cc(-c2cccc(C(F)(F)F)c2)nc(Nc2ccc(Cl)c(Cl)c2)[nH]1 [TCMDC-132206]	43.99
Cc1nc(C(=O)N2CCCC[C@H]2CNC(=O)c2ccc(-c3ccc(N4CCCC4=O)cc3C)cc2)c(-c2ccc(F)cc2)s1 [TCMDC-141437]	4.719
CN1CCC(N2CCN(Cc3cccc(-c4ccc(-c5nc6ccccc6[nH]5)cc4)c3)CC2)CC1 [TCMDC-133850]	29.34
Cc1ccc(Oc2ccccc2NC(=O)CCc2nc3ccccc3c(=O)[nH]2)cc1 [TCMDC-125459]	59.46
CCN(CC)CCN(Cc1ccc(-c2ccc(C(F)(F)F)cc2)cc1)C(=O)Cn1c(CCc2cccc(F)c2F)nc(=O)c2cc(C)ccc21 [TCMDC-141014]	48.99
CCOc1ccc2nc(C)cc(NN=Cc3ccccc3F)c2c1 [TCMDC-142092]	61.8
CC(C)CN1C(=O)c2ccc(C(=O)Nc3nccs3)cc2C1=O [TCMDC-125773]	-2.752
Cc1[nH]c2ccccc2c1C(=O)C(C)Sc1nnc(-c2ccccc2Br)[nH]1 (stereo not drawn) [TCMDC-125114]	93.54
CS(=O)(=O)NCCCNCc1ccc(-c2cccc(-c3nc4ccc(F)cc4[nH]3)c2)cc1 [TCMDC-133077]	6.508
Cc1cc(N2CCNCC2)c2cc(NC(=O)Nc3ccc(Cl)c(Cl)c3)ccc2n1 [TCMDC-139533]	55.92
c1ccc(-c2cc(NCCNc3cc(-c4ccccc4)nc4ccccc34)c3ccccc3n2)cc1 [TCMDC-137986]	24.95
Cc1cc(C=C(P(=O)(OC(C)C)OC(C)C)P(=O)(OC(C)C)OC(C)C)c2ccccc2c1O [TCMDC-138940]	80.96
CN1CCN(Cc2cccc(-c3ccc4c(Nc5ccc(F)cc5Cl)ccnc4c3)c2)CC1 [TCMDC-138417]	75.62
CCCCc1cc(NC2CCN(C)CC2)nc(Nc2ccccc2)n1 [TCMDC-133994]	6.593
COc1ccc(N2C(=O)C3C(C2=O)C2(C)c4ccccc4C3(C)c3ccccc32)c([N+](=O)[O-])c1 (centres unmarked) [TCMDC-125621]	9.788
O=C(/C=C/c1ccc(C(F)(F)F)cc1)N1CCc2cc3nccc(N4CCN5CCC[C@H]5C4)c3cc21 [TCMDC-140045]	20.84
CCC[C@@H]([C@@H](CC(C)C)C(=O)N[C@@H](CCCCNC(=O)c1cccc(OC)c1)C(=O)Nc1nccs1)N(O)C=O [TCMDC-137305]	57.38
Cc1nc2nc(N)nc(N)c2c(C)c1Cc1ccc(O)cc1 [TCMDC-137637]	-12.62
CCN(CC)CCCC(C)N=C(Nc1ccc(C#N)cc1O)Nc1ccccc1Br (centres unmarked) [TCMDC-140130]	34.96
CC(=O)c1sc2ccccc2c1O [TCMDC-125829]	14.25
COc1ccc(CCNC(C)Cc2ccc(C(=O)Nc3ccc(CC(C)NCCc4cccc(Cl)c4)cc3)cc2)cc1 (centres unmarked) [TCMDC-139750]	113.2
Cc1nn(-c2ccccc2)nc1C(=O)N(Cc1ccc(-c2ccc(CNCCc3ccc(S(C)(=O)=O)cc3)cn2)cc1)C(C)CN(C)C (stereo not drawn) [TCMDC-141524]	25.84
C=C(F)c1sc(CNCCCNc2nc3ccccc3[nH]2)c(C)c1Br [TCMDC-141307]	13.46
C=CCn1ccc2c3c(N)nc(N)nc3ccc21 [TCMDC-137995]	79.96
